Assay results from PubChem BioAssay (NCATS).
Calls of active or inactive are those of the source. Calls follow the shape of the dose curve; as a rule, active = well fitted curve in the direction sought with a large enough effect; inconclusive = small, poorly fitted or top-dose-only effect, or another doubt; inactive = no such curve, though single readings can be large or run the other way.

Experiment: Cellular Toxicity (caspase-3) HUV-EC-C (AID 656)
Settings: HUV-EC-C cells, caspase-3 activation (apoptosis), vehicle = 0, 100 µM tamoxifen = 100%; series mostly up to 92.2 µM; caspase-3 activation: at the top concentration
From the text: NIH Chemical Genomics Center [NCGC]
NIH Molecular Libraries Screening Centers Network [MLSCN]
National Institutes of Environmental Health Sciences [NIEHS]
National Toxicology Program [NTP]
We have developed a 1536-well cell-based assay for quantitative high throughput screening (qHTS) against a number of cell lines to determine in vitro caspase 3/7 of small molecules. This particular assay uses the HUV-EC-C cell line which is derived from normal human vascular endothelial cells.
NCGC Assay Protocol Summary:
The Caspase-Glo 3/7 assay (Promega) is a homogeneous method to measure caspase-3 and caspase-7 activities in cultured cells. The quantitation of caspase 3/7 activity is based on the cleavage of a peptide-aminoluciferin substrate. After caspase cleaves the substrate the free aminoluciferin is liberated and serves as the substrate of luciferase, which generates the light. The luminescent signal is proportional to amount of caspase 3/7 activity present.
Using the Caspase-Glo 3/7 assay, the amount of caspase 3/7 activity was measured in the HUV-EC-C cell line with complete culture medium following compound treatment for 16 hours. The assay was performed in opaque white 1536-well plates. In the screen, tamoxifen and doxorubicin were used as positive controls. Library compounds were measured for their ability to cause the activation of caspase 3/7 in the cell line, as reflected by an increase in luminescence signal, in a concentration-dependent manner. Data were normalized to the controls for basal activity (DMSO only) and 100% stimulation (100 uM tamoxifen). AC50 values were determined from concentration-response data modeled with the standard Hill equation.
qHTS protocol for caspase 3/7 assay in HUV-EC-C cell line
[Step] [Parameter] [Value] [Description]
1. Reagent; 5 uL; 1000 HUV-EC-C cells/well
2. Time; 5 hr; 37 °C incubation
4. Controls; 23 nL; Tamoxifen 0.23 uM to 100 uM & doxorubicin 7.0 pM to 100 uM
5. Time; 16 hr; 37 °C incubation
6. Reagent; 5 uL; Caspase-Glo 3/7 reagent
7. Time; 20 min; Room Temperature
8. Detection; Luminescence; Viewlux plate reader
Keywords: caspase 3/7, apoptosis, HUV-EC-C cell line, luminescence, NTPHTS, NTPHTS_NCGC, NIEHS, EPA, DSSTox, MLSMR, MLSCN, NIH Roadmap, qHTS, NCGC

Row | Structure (SMILES) | caspase-3 activation | outcome
1 | ClC1=C(Cl)C2(Cl)C3C(Cl)C=CC3C1(Cl)C2(Cl)Cl (stereo not given) | 2.04% (inactive) | –
2 | BrCCBr | 2.09% (inactive) | –
3 | CCN(CC)c1ccccc1 | 9.88% (inactive) | –
4 | OCC1CO1 (stereo not given) | -3.35% (inactive) | –
5 | COC(=O)NC(=S)Nc1ccccc1NC(=S)NC(=O)OC | 1.25% (inactive) | –
6 | Clc1ccc2ccccc2c1 | -3.36% (inactive) | –
7 | CCOP(=S)(OCC)Oc1ccc([N+](=O)[O-])cc1 | – | inactive
8 | ClC(Cl)(Cl)c1ccccc1 | – | inactive
9 | c1ccc(N=Nc2ccccc2)cc1 | -0.653% (inactive) | –
10 | Brc1ccccc1 | -2.87% (inactive) | –
11 | C=CC(=C)C | -0.154% (inactive) | –
12 | Clc1cccc(C(Cl)(Cl)Cl)n1 | -2.76% (inactive) | –
13 | Cc1ccc([N+](=O)[O-])cc1C | -2.21% (inactive) | –
14 | C=CCOC(=O)c1ccccc1N | 2.98% (inactive) | –
15 | COc1ccc(C=O)cc1OC | 2.08% (inactive) | –
16 | Brc1ccc(Oc2cc(Br)c(Br)cc2Br)c(Br)c1 | – | inactive
17 | CC(C)(C)OO | – | inactive
18 | C[C@H]1CCCC(=O)CCC/C=C/c2cc(O)cc(O)c2C(=O)O1 | – | inactive
19 | C=CC(N)=O | – | inactive
20 | COC1=CC(=O)OC(CCc2ccccc2)C1 (stereo not given) | -2.45% (inactive) | –

Row | Structure (SMILES) | caspase-3 activation | outcome
21 | ClC1=C(Cl)C2(Cl)C3C4CC(C5OC45)C3C1(Cl)C2(Cl)Cl (stereo not given) | 2.11% (inactive) | –
22 | O=NN(c1ccccc1)c1ccccc1 | -0.654% (inactive) | –
23 | CCSC(=O)Cl | -0.541% (inactive) | –
24 | O=S1OCC2C(CO1)C1(Cl)C(Cl)=C(Cl)C2(Cl)C1(Cl)Cl (stereo not given) | 14.4% (inactive) | –
25 | NC(=S)Nc1ccccc1 | – | inactive
26 | Cc1cccc([N+](=O)[O-])c1 | 1.81% (inactive) | –
27 | OCC(Br)CBr (stereo not given) | 2.02% (inactive) | –
28 | c1nc[nH]n1 | -0.755% (inactive) | –
29 | CCCCOCCOP(=O)(OCCOCCCC)OCCOCCCC | -4.03% (inactive) | –
30 | C[N+](C)(C)Cc1ccccc1 | 0.978% (inactive) | –
31 | C=CC(=O)OCC | -6.53% (inactive) | –
32 | COc1ccc(N)cc1 | – | inactive
33 | CCCC(=O)Cl | 5.27% (inactive) | –
34 | CCCCCCCCCc1ccc(O)cc1 | 26.9% (inactive) | –
35 | c1ccc2c(c1)CCCC2 | 1.86% (inactive) | –
36 | ClC1=C(Cl)C2(Cl)C3C4C=CC(C4)C3C1(Cl)C2(Cl)Cl (stereo not given) | 9.18% (inactive) | –
37 | CC(C)(C)OOC(C)(C)C | -0.887% (inactive) | –
38 | C=CC1CC=CCC1 (stereo not given) | -2.52% (inactive) | –
39 | C=CC(C)=O | -1.49% (inactive) | –
40 | Cc1ccc2ccccc2c1 | 6.62% (inactive) | –
